# Screens from PubChem.
# JMJD2A Tudor inh: inhibitors of human JMJD2A Tudor domain; AlphaScreen JMJD2A-Tudor / H3K4me3 peptide binding; O75164; 4.4% of 390,000 active; Potency, µM (highest dose often 114 µM), hits mostly inhibitors; further: nearly all actives have a fitted effect of over 50% in size
# BAZ2B block: blocks human BAZ2B; Q9UIF8; AlphaScreen BAZ2B-H3K14Ac peptide displacement; Potency, µM (top dose mostly 114 µM), actives largely listed as inhibitors; 4.4% of 360,000 active; further: nearly all actives have a fitted effect of over 60% in size
#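 AlphaScreen luminescence quantifies BAZ2B engagement of H3K14Ac peptide; the protein and biotinylated peptide are both at 50 nM final, buffer PBS pH 7.4 with 0.01% Tween-20, all steps at room temperature.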
# L3MBTL1 block: L3MBTL1 (human) inhibition; Q9Y468; AlphaScreen L3MBTL1–H3K9me1 peptide binding; 0.66% of 230,000 active; Potency, µM (series often up to 57.1 µM), usual class: inhibitors; further: nearly all actives have a fitted effect of over 60% in size
#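 L3MBTL1 (50 nM) pre-complexed 30 min with biotinylated H3(1-15)K9me1 peptide (75 nM), then compounds added for 30 min at room temperature; AlphaScreen streptavidin donor/nickel chelate acceptor beads (10 ug/mL final) read after 30 min dark incubation.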
# Sfp inh: Sfp phosphopantetheinyl transferase inhibition | Potency, µM, usual class: inhibitors | Q9F4F7 | 3.5% of 310,000 active | Biochemical Sfp PPTase activity, qHTS;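 further: the enzyme is Sfp with the accession as filed and its product quenches rhodamine fluorescence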
#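 Sfp 15 nM + cpd, 15 min RT; start w/ rhodamine-CoA 5 uM, BHQ-2-YbbR 12.5 uM (final); 50 mM Hepes pH 7.6, 10 mM MgCl2, 0.01% NP-40, 0.01% BSA; read 525/598 nm at 0 and 30 min.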
# HP1b chromo inh: HP1-beta chromodomain-methylated histone interaction inhibition; 0.56% of 390,000 active; AlphaScreen HP1-beta / biotin-H3K9me3 peptide binding; Potency, µM (series often up to 114 µM), usual class: inhibitors; AID 540317; P83916; further: nearly all actives have a fitted effect of over 70% in size
#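 AlphaScreen: HP1-beta (50 nM) preformed 30 min with biotin-H3(1-18)K9me3 peptide (50 nM) in PBS pH 7.4, 0.01% Tween-20. Compound added for 30 min at RT, then streptavidin donor/nickel chelate acceptor beads (10 ug/mL) for 30 min.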
# G9a inh: G9a (human) methyltransferase inhibition | G9a H3K9 monomethylation, AlphaScreen, 2 h | 8.8% of 350,000 active | Potency, µM (highest dose often 102 µM), usual class: inhibitors | AID 504332 | Q96KQ7; further: nearly all actives have a fitted effect of over 75% in size
#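 Methyltransferase reactions run at room temperature for 2 h (20 nM enzyme, 500 nM biotin-H3K9 peptide, 20 uM SAM) after a 15 min compound preincubation; product detected by AlphaScreen beads and anti-H3K9me1 antibody.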
# Hits are given with their value; . = inactive; ? = inconclusive; / = no result shown; [ ] = dose if it differs, or a comment. An excerpt weighted towards active compounds, which were near 12% of everything screened. The call rests on the fitted dose curve; in most records, active means well fitted curve in the direction sought with a large enough effect; inconclusive means small, poorly fitted or top-dose-only effect, or another doubt; inactive means no such curve, though single readings can be large; an effect the other way counts as inactive or inconclusive.
SMILES,JMJD2A Tudor inh,BAZ2B block,L3MBTL1 block,Sfp inh,HP1b chromo inh,G9a inh
CN1CCN(Cc2nc3ccccc3c(=O)n2Cc2nc(-c3ccc4ccccc4c3)cs2)CC1,?,?,.,.,?,?
O=C(NNc1ccc(O)cc1)c1ccc(Br)cc1,?,?,?,13µM,?,1.6µM
S=c1[nH]nc(-c2ccc(Cl)cc2)n1/N=C/c1cccs1,.,.,.,.,.,/
CCOC(=O)c1c(NC(=O)C(C)Sc2nnc(C)c(=O)[nH]2)sc2c1CCCC2 (stereo unspecified),.,.,/,.,.,?
O=C(NCc1ccccc1)c1ccc2c(c1)CCN2S(=O)(=O)c1ccccc1,.,.,/,/,.,.
O=C(NCCN1CCc2ccccc2C1)C1CCN(S(=O)(=O)N2CCCCC2)CC1,?,?,.,?,.,50.1µM
O=C(CSc1cnc2ccccc2n1)c1ccc(F)cc1,.,.,.,.,.,7.08µM
CC(=O)Oc1ccc(C#C/C=C2\c3ccccc3C(=O)N2c2ccccc2)cc1,.,/,.,/,.,/
CCOc1cccc(/C=C/c2ccc3cccc(O)c3n2)c1OC,.,.,/,79µM,.,.[2.33 µM]
COc1ccc(Cn2c(SCc3ccc(C(=O)NC(C)c4ccccc4)cc3)nc3cccnc32)cc1 (stereo unspecified),.,.,/,/,.,.
CCc1cccc(NC(=O)CCS(=O)(=O)c2ccc(Br)cc2)c1,11.2µM,31.6µM,/,.,8.91µM,28.2µM
CC(=O)c1ccc(N2CCN(c3ncnc4c3c(-c3ccccc3)cn4-c3cccc(C)c3)CC2)cc1,.,?,/,/,.,.
COc1cc(C(=O)NCc2nc3cccnc3n2Cc2ccc(C)cc2)cc(OC)c1OC,.,.,/,/,.,.
CC(C)C(CCNCc1ccccn1)c1ccc(Cl)cc1 (stereo unspecified),20µM,50µM,/,.,.,?
CC(C(=O)Nc1ccc(F)c(Cl)c1)N1Cc2ccccc2C1=O (stereo unspecified),.,.,/,/,.,.
Oc1ccc(Br)cc1CNc1cccc2cccnc12,?,?,.[2.29 µM],.,.,.[0.501 µM]
CCOc1ccc(S(=O)(=O)c2c(C(=O)c3ccc(CC)cc3)cnc3ccc(C)cc23)cc1,.,.,/,/,.,?
Cn1c(SCC(=O)N2CCCCCC2)nnc1-c1ccco1,.,.,/,.,.,?
Cc1ccc(NCc2ccccc2O)cc1C,50.1µM,?,/,.,?,?
COc1cccc(NC(=O)c2ccc3[nH]c(C)cc(=O)c3c2)c1,.,.,/,/,.,?
O=C(NCc1ccncc1)Nc1ccc2c(c1)OCO2,.,.,.,.,.,45µM
CC1CCN(C(=O)CSc2nnc(Cc3cc(=O)[nH]c(=O)[nH]3)n2-c2ccc(Cl)cc2)CC1,.,.,.,.,.,35.5µM
Cc1c2n(c3ccccc13)CCN(C)C2,22µM,.,.,/,.,.[2.33 µM]
C=CCNC(=S)NNC(=O)c1ccc(OCCC)cc1,.,.,.,.,.,.
O=C(O)CCNC1CCCCC1,.,.,/,.,.,.[12.7 µM]
SMILES,JMJD2A Tudor inh,BAZ2B block,L3MBTL1 block,Sfp inh,HP1b chromo inh,G9a inh
COc1cccc(NC(=O)c2sc3nc(C)c(C(=O)Nc4ccc(C)cc4C)c(-c4cccs4)c3c2N)c1,.,.,/,/,.,?
CC(C)COc1ccc(C(=O)CCN2CCCCC2)cc1,.,.,.,.,.,16µM
O=C(NCc1ccccc1Cl)c1ccc2c(c1)N(Cc1ccccc1)C(=O)CS2,.,.,/,/,.,.
CCC(Sc1nc2ccccc2c2nc(CCc3c(C)n[nH]c3C)nn12)C(=O)Nc1ccc(F)cc1 (stereo unspecified),.,.,/,/,.,.
Cc1cc(NC(=O)CSc2nc3c([nH]c4ccccc43)c(=O)n2-c2ccccc2)no1,.,.,/,/,.,.
Cc1nc2cnc(N(C)C)nc2n(Cc2ccc(F)cc2)c1=O,/,/,/,.,/,.[12.7 µM]
CC(C)C[C@@H](CN1CCCC1CN1C(=S)NC[C@@H]1Cc1ccc(O)cc1)N1C[C@H](Cc2ccc(O)cc2)N(CC2CCCCC2)C1=S (stereo partly specified),40µM,/,/,/,.,/
COc1cc2[nH]c(=O)n(CCCC(=O)NCc3ccccc3Cl)c(=O)c2cc1OC,.,.,/,/,.,?
c1ccc(-c2nc3nonc3nc2-c2ccccc2)cc1,39.8µM,28.2µM,?,.,?,14.1µM
CC(=O)NCCCN(Cc1ccc(Cl)c(Cl)c1)c1ccc(Br)cn1,.,/,/,/,.,/
O=C(Nc1c(Cl)cc([N+](=O)[O-])cc1Cl)c1cc(Cl)ccc1O,?,/,/,/,.,/
CCN(c1ccccc1)S(=O)(=O)c1cc(C(=O)O)ccc1C,.,50.1µM,?,.,.,.[0.501 µM]
Cc1ccccc1NN=Nc1nc2c([nH]1)c(=O)n(C)c(=O)n2C,?,.,.,.,?,4µM
O=C1c2oc3ccc(Cl)cc3c(=O)c2C(c2cccc(Br)c2)N1CCO (stereo unspecified),.,.,.,.,.,50µM
OC1CCCN(CC(O)COC(c2ccc(F)cc2)c2ccc(F)cc2)C1 (stereo unspecified),10µM,50µM,/,?,.,45µM
Cn1cnc(S(=O)(=O)N2CCC(C(=O)N3CCN(c4ccccc4F)CC3)CC2)c1,.,.,/,/,.,.[12.7 µM]
COc1c(F)c(F)cc2c(=O)c(C(=O)O)cn(C3CC3)c12,28µM,?,/,.,.,.
Cc1ccc(NC(=O)COc2ccccc2)cc1Cl,.,.,.,.,.,.
Cc1cc(/C=C2\C(=N)N3N=C(c4ccco4)SC3=NC2=O)c(C)n1Cc1ccccc1,45µM,?,?,?,.,28µM
Clc1cc(Br)ccc1OCCN1CCOCC1,0.79µM,?,.,?,?,10µM
CCOc1ccc(NC(=O)Cn2c(=O)oc3cc(S(=O)(=O)NC4CCCC4)ccc32)cc1,.,.,/,/,.,.
N#C/C(=C\c1cccs1)C(=O)c1ccccc1Cl,.,?,.,28µM,.,40µM
CCCCCCCc1cc2ccccc2c(=O)o1,/,/,/,.,/,/
Cc1ccc(N2CCN(C(=O)c3c(C)oc4ncn(CC(C)C)c(=O)c34)CC2)c(C)c1,.,.,/,/,.,.
COc1ccc(C(=O)n2nc(-c3ccco3)nc2NCc2cccs2)cc1,.,.,/,/,.,10µM
COc1ccccc1/C=C/C=c1\sc2nc(=O)c(Cc3ccccc3)nn2c1=O,56.2µM,44.7µM,/,56.2µM,.,/
CCOc1ccccc1NC(=O)c1cc2cc3cc(C)ccc3nc2s1,.,.,/,/,.,.
CCc1ccc(OC)c(S(=O)(=O)NCc2cccs2)c1,.,.,.,/,.,.[12.7 µM]
